# Measured values published in PubChem BioAssay (NCI).
# This is part of a sample that, as a whole, favours compounds with a hit. Of some 83,000 tested, about 20% had one in any assay.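 Step 1: grow cells in 96-well plates. Step 2: add test compound at a single concentration. Step 3: incubate 48 h. Step 4: record percent growth.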 A number with no mark means an inactive call. Active and inactive are the calls of the source. Rule for the calls: active = growth percent below 10; inactive = the rest.
# Tested on: HL-60(TB) leukemia
# Assay: NCI-60 one-dose screen, 48 h (100 = growth as untreated, 0 = no growth, -100 = all killed)
# Settings: 10 µM unless noted
row,SMILES,growth
1,Cn1c2ccccc2c2c3c(c4c5ccccc5n(C)c4c21)C(=O)OC3,98.5%
2,Brc1ccc(SSc2ccc(Br)cc2)cc1,70.9%
3,C=C(C[C@@](O)(C(=O)Oc1ccccc1)C(=O)C1CCCCC1)c1ccccc1,112%
4,O=C(Nc1nc(-c2ccccc2Cl)cs1)c1cc(-c2ccc(Br)cc2)nc2ccccc12,37.2%
5,CCSC1=NC2C(N(CC)C(=O)N2CC)N1/N=C/C=C/c1ccccc1[N+](=O)[O-] (stereo not given),-49.4% (active)
6,CC1=C2CC/C(C)=C/CC[C@]3(C)O[C@H]3CC/C(C)=C/[C@H]2OC1,86.5%
7,CN1CCN(c2nc(-c3csc(-c4cccs4)n3)cc3ccccc23)CC1,34.4%
8,COc1ccc(OC)c(-c2cn3nc(-c4c[nH]c5ccc(Br)cc45)sc3n2)c1,86.3%
9,CCN(CCCNc1cc2c(c(N)c1S(=O)(=O)O)C(=O)c1ccccc1C2=O)c1ccccc1,84.9%
10,COC(=O)[C@@]12CC[C@@H](C)[C@]3(C[C@@H](c4ccoc4)OC3=O)[C@H]1CC[C@@H]1O[C@@]12C,104%
11,N#C/C(=C\c1cccc2cnccc12)n1nnc2cccc(F)c21,1.65% (active)
12,Cc1cc2c(cc1C)[n+](Cc1ccc3ccccc3c1)cn2Cc1ccc2ccccc2c1,-60% (active)
13,C#Cc1cccc(NC(=O)c2ccccc2NC(=O)C=C)c1,97.7% [8.25 µM]
14,CCCCCCCC/C=C\CCCCCCCCOc1cccc(CC(=O)NCC[N+]2(C)CCOCC2)c1,67.6%
15,CC(C)(C)n1cc(-c2ccnc(NCCNS(=O)(=O)c3cccc4ccccc34)c2)c(-c2cccc(O)c2)n1,71%
16,CCN(CC)CCOc1ccc(/C(=C(\Cl)c2ccccc2)c2ccccc2)cc1,75.9%
17,C=C(C)[C@@H]1CC[C@]2(C(=O)NC3CCCCC3)CC[C@]3(C)[C@H](CC[C@@H]4[C@@]5(C)CCC(=O)C(C)(C)[C@@H]5CC[C@]43C)[C@@H]12,76.6%
18,O=C1/C(=C/c2ccc(Cl)cc2)CN(C(=O)C(Cl)Cl)C/C1=C\c1ccc(Cl)cc1,-19.3% (active)
19,CC1CCN(CCOc2ccc(CNc3ccc4nc(CCC5CCCCC5)[nH]c4c3)cc2)CC1,5.83% (active)
20,COc1ccc(CNCCN2C(=O)c3ccc4c5c(ccc(c35)C2=O)C(=O)N(CCNCc2ccc(OC)c(OC)c2OC)C4=O)c(OC)c1OC,-43.2% (active)

row,SMILES,growth
1,CCOC(=O)c1c(C)nc(C)c(C(=O)OCC)c1-c1cccnc1,61.1%
2,Cn1cc(-c2nnc(-c3cn(C)c4ncccc34)o2)c2ccccc21,12.5%
3,COc1ccc(OC)c(-c2ccc(-c3ccccc3N)c3[nH]c4ccccc4c23)c1,93.4%
4,Cc1ccc2c(c1)C(C)Cc1c(ncnc1-n1cnc3cc(C)ccc31)N2C (stereo not given),-22% (active)
5,CNC(=O)c1cc(Oc2ccc3nc(NC(=O)Nc4ccc(C(F)(F)F)cc4)sc3c2)ccn1,120%
6,O=C(c1nc2ccccc2[nH]1)C1C(c2ccc(Cl)cc2)C2CC3CCCC[C@H]3N2[C@@]12C(=O)Nc1cc(Cl)ccc12 (stereo not given in full),23.8%
7,c1ccc2[nH]c(Cc3nc4ccccc4[nH]3)nc2c1,75.6%
8,COc1ccc(/C=C2/C(=O)N=C3N2NC(c2ccccc2)=CN3c2ccccc2)cc1,101%
9,COc1nc2ccc(C)cc2cc1-c1nc2c(cnn2-c2ccccc2)c(=O)[nH]1,50.1%
10,COc1ccc(Nc2nccc(Nc3ccc4[nH]ncc4c3)n2)cc1,59.6%
11,CC(=O)N1N=C(c2ccc(Nc3nc(Nc4ccccc4)nc(Nc4ccccc4)n3)cc2)CC1c1ccccc1 (stereo not given),79.3%
12,CC(C)(C)c1ccc(S(=O)(=O)Oc2ccc(NC(=O)C3CCCCC3)cc2)cc1,59.3%
13,CCCCCC(C)(CC(=O)O)CC(=O)O,90.5%
14,NC(=O)NC1(C(=O)O)CCCC1,97.1%
15,CCOC(=O)c1ccc2c(c1)nc(-c1ccccc1)n2C1CCCCC1,63.1%
16,Cc1ccc(-n2nc3n(/c2=N\C(=O)NS(=O)(=O)c2ccc(C)cc2)CCN3C2=NCCN2)cc1,146%
17,O=C(c1ccccc1)N1N=C(c2ccccc2)CC1c1nnc2n(Cc3ccccc3)c(=O)c3c4c(sc3n12)CCCC4 (stereo not given),97.7%
18,C=C1C(=O)C2CCN1CC2,97.4%
19,FC(F)(F)c1ccc2c(Nc3cccc(C4CC(c5ccccc5)=NN4c4ccc(Cl)cc4)c3)ccnc2c1 (stereo not given),36.5%
20,Cc1ccc(C(=O)c2sc3nc4c(cc3c2N)CCCC4)c(C)c1,-3.28% (active)
